Source: PubChem BioAssay (Broad Institute)
miR122 inh – miR-122 sensor activation; hit rate 0.14% among 340,000; Huh7 psiCHECK-miR122 Renilla luciferase sensor, 48 h; activation, % at 12.5 µM;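 active = mean activation of 30% or more, with every replicate also reaching 30%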;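 note: higher luciferase signal means stronger suppression of miR-122 activity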
Of the large screens only hits and unclear results are named; the others gave an inactive call. The full list was thinned out, with hits kept by preference.

CC(C)C(NC(=O)C(C(C)C)N(C)C)C(=O)N(C)C(C(=O)N1CCCC1C(=O)N1CCCC1C(=O)NCc1ccccc1)C(C)C (stereo not given)	none
COc1ccc2c(c1)c(CCN)c(C)n2Cc1ccccc1	miR122 inh 52
O=c1c2ccccc2nc(/C=C/c2ccc([N+](=O)[O-])o2)n1-c1ccc(O)cc1	none
c1ccc(-c2cc(-c3ccccc3)[n+](-c3ccccc3)c(-c3ccccc3)c2)cc1	miR122 inh 59
Oc1ccc(/C=N/NP(=S)(c2ccccc2)c2ccccc2)cc1	none
CC12CCC3C(CCC4(O)CC(O)CCC34C=O)C1(O)CCC2C1=CC(=O)OC1 (stereo not given)	none
